From PubChem BioAssay (NCI)
This is part of a sample that, as a whole, favours compounds with a hit. Of some 83,000 tested, about 20% had one in any assay.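 Step 1: grow cells in 96-well plates. Step 2: add test compound at a single concentration. Step 3: incubate 48 h. Step 4: record percent growth.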 Values without a mark were called inactive. The source made the active and inactive calls. How the source made its calls: active means growth percent below 10; inactive means the rest.

Assays:
Experiment in all cases: NCI-60 one-dose screen, 48 h (100 = growth as untreated, 0 = no growth, -100 = all killed)
Conditions in all cases: 10 µM unless noted
HCT-15 colon = tested on: HCT-15 colon
HT29 colon = tested on: HT29 colon
SNB-75 CNS = tested on: SNB-75 CNS
SNB-19 CNS = tested on: SNB-19 CNS
U251 CNS = tested on: U251 CNS
PC-3 prostate = tested on: PC-3 prostate
UACC-62 melanoma = tested on: UACC-62 melanoma
LOX IMVI melanoma = tested on: LOX IMVI melanoma
SK-MEL-28 melanoma = tested on: SK-MEL-28 melanoma
SK-MEL-2 melanoma = tested on: SK-MEL-2 melanoma
SN12C renal = tested on: SN12C renal
UO-31 renal = tested on: UO-31 renal
TK-10 renal = tested on: TK-10 renal
ACHN renal = tested on: ACHN renal
CAKI-1 renal = tested on: CAKI-1 renal
A498 renal = tested on: A498 renal
CCRF-CEM leukemia = tested on: CCRF-CEM leukemia
MOLT-4 leukemia = tested on: MOLT-4 leukemia
EKVX NSCLC = tested on: EKVX NSCLC

| SMILES | growth (HCT-15 colon) | growth (HT29 colon) | growth (SNB-75 CNS) | growth (SNB-19 CNS) [%] | growth (U251 CNS) | growth (PC-3 prostate) | growth (UACC-62 melanoma) | growth (LOX IMVI melanoma) | growth (SK-MEL-28 melanoma) | growth (SK-MEL-2 melanoma) | growth (SN12C renal) | growth (UO-31 renal) | growth (TK-10 renal) | growth (ACHN renal) | growth (CAKI-1 renal) | growth (A498 renal) | growth (CCRF-CEM leukemia) | growth (MOLT-4 leukemia) | growth (EKVX NSCLC) [%] |
| --- | --- | --- | --- | --- | --- | --- | --- | --- | --- | --- | --- | --- | --- | --- | --- | --- | --- | --- | --- |
| CNC(C)=O | 105% | 94.8% | 104% | 104 | 93.4% | 96.6% | 105% | 95% | 101% | 104% | 100% | 93.3% | 91.1% | 118% | 96.2% | 104% | 103% | 95% | – |
| NS(=O)(=O)c1ccc(CN2C(=O)c3cccc4cccc(c34)C2=O)cc1 | 88.5% | 102% | 83.9% | 100 | 99% | 93.3% | 97.1% | 96.2% | 113% | 93% | 93.1% | 57.3% | 81.8% | 88.1% | 75.9% | 108% | 85.8% | 95.5% | – |
| CCCCC[C@@H]1Cc2cc(O)c(C(=O)O)c3c2[C@H](C[C@@]2(CCCO2)O3)O1 | 112% | 113% | 98.1% | 107 | 105% | 101% | 110% | 93.6% | 109% | 67.4% | 104% | 44.7% | 129% | 108% | 102% | 133% | 94.5% | 62.6% | 108 |
| CCCCCCc1nc2c(c(C)nn2-c2ccccc2)c2c1CCCCC2 | 108% | 100% | 105% | 99.9 | 102% | 94.1% | 101% | 98.2% | 107% | 116% | 104% | 91.5% | 126% | 107% | 94.8% | 104% | 101% | 106% | – |
| CCC#CC[C@H]1C/C=C2/C(=O)C=C[C@@H]2C/C=C\CCCC(=O)O1 | -6.01% (active) | -15.8% (active) | 38.7% | 37.3 | -11.2% (active) | -19.7% (active) | -17.6% (active) | -55.8% (active) | 1.63% (active) | 8.9% (active) | 0.755% (active) | -82.7% (active) | -1.68% (active) | -86.8% (active) | 18.2% | 46.5% | 9.12% (active) | 7.42% (active) | 23.7 |
| COc1cc(C2C=C(C)N=C3SC=C(C)N32)cc(OC)c1OC (centres undefined) | -20.4% (active) | -37.2% (active) | 24.6% | 33.5 | -75.6% (active) | -17.6% (active) | -61.3% (active) | -82.4% (active) | -75.5% (active) | -39.5% (active) | -8.33% (active) | -87.2% (active) | -22.5% (active) | -75% (active) | -49.9% (active) | – | -17.9% (active) | -2.68% (active) | – |
| COc1ccc(-c2nc(-c3nc4ccc(F)cc4[nH]3)cc3c2[nH]c2ccccc23)cc1 | 36.1% | 32.8% | 60.8% | 62.3 | 29.4% | 27.6% | 41.4% | 29.5% | 57.4% | 29.4% | 23.1% | 7.03% (active) | – | 32.1% | 15.2% | 26.4% | 17.6% | 22.5% | – |
| NS(=O)(=O)c1ccc(NCC(=O)Nc2ccc(-c3nc4ccccc4s3)cc2)cc1 | 46.6% | 74.5% | 69.5% | 74.3 | 71.3% | 64.7% | 38% | 13.1% | 99.4% | 87.8% | 47.8% | 74.4% | 106% | 105% | 92.9% | – | 6.24% (active) | 6.23% (active) | – |
| COc1cccc(/C=C/c2c(C(=O)O)cccc2[N+](=O)[O-])c1OC | 103% | 104% | 89.3% | 105 | 95.9% | 96.8% | 109% | – | 109% | 102% | 103% | 87.1% | – | 100% | 94.2% | 88.4% | 101% | 96.1% | – |
| CN(C)C/C=C/C(=O)Nc1cc2c(Nc3ccc(F)c(Cl)c3F)ncnc2cc1OCCOC(F)F | 9.17% (active) | 2.75% (active) | -19.4% (active) | 36.6 | 27.9% | 11% | 28.9% | 15.3% | 49.4% | 44.1% | 2.22% (active) | 4.31% (active) | 9.78% (active) | -7.73% (active) | -15.3% (active) | -47.7% (active) | 26.3% | 4.26% (active) | 12.4 |
| C=CCOc1ccc(/C(O)=C2\C(=O)C(=O)N(c3nccs3)C2c2ccccc2F)cc1 (centres undefined) | 82.1% | 108% | 89.8% | 102 | 93% | 114% | 76.6% | 90.3% | 107% | 54% | 103% | 110% | 89.1% | 79.4% | 98.7% | 73.8% | 131% | 98.3% | 133 |
| O=c1oc2cc(OS(=O)(=O)c3ccc(F)cc3)ccc2c2c1CCCCC2 | 26.8% | 27.5% | 80.9% | 78.1 | 57.6% | 44.6% | 65.3% | 88.1% | 86.1% | 72% | 70.1% | 50.2% | 89.6% | 84.9% | 86.7% | 83.4% | 36% | 63.8% | – |
| Cn1c(-c2nonc2NC(=O)c2ccc(F)cc2)nc2ccccc21 | 103% | 101% | 100% | 110 | 108% | 101% | 108% | 97.8% | 110% | 112% | 102% | 91.2% | 124% | 112% | 105% | 85.6% | 105% | -1.74% (active) | – |
| COc1ccc(/C=C2\Oc3cc(OCCN4CCCC4)ccc3C2=O)c(OC)c1 | 80.2% | 17.6% | 93.2% | 92.2 | 76.5% | 84.9% | 101% | 81.2% | 96.9% | 101% | 92.2% | 81.2% | 115% | 95.7% | 92.4% | 88.5% | – | 86.7% | 98.1 |
| COc1cc2nc(SCc3cc(OC)c(OC)c(OC)c3)n(Cc3ccccc3)c(=O)c2cc1OC | 20.1% | 10.6% | -16.6% (active) | 48.8 | 29% | 48.8% | 23.4% | 37.7% | 39.2% | -9.82% (active) | 41.2% | 34.7% | 64.3% | 39.2% | 25.7% | -5.24% (active) | 23% | – | – |
| Nc1nn2cc(-c3ccc(Cl)s3)nc2c2ccccc12 | 87.5% | 92% | 81.6% | 93 | 94.7% | 83.8% | 81.6% | 82.2% | 94.2% | 49.9% | 91.9% | 67.1% | 113% | 79.6% | 74.6% | 59.5% | 76.8% | 44.4% | – |
| CCC1CCc2nc3sc(C(=O)Nc4cccc(C)c4)c(N)c3cc2C1 (centres undefined) | 43.7% | 47.6% | 71.2% | 86 | 66.6% | 66.7% | 49.2% | 72.7% | 69.7% | 54.6% | 90.8% | 83.6% | 78.3% | 87% | 78.1% | 45.4% | 47.7% | 52.6% | – |
